# In PubChem BioAssay:
# A number with no mark means an inactive call. For some of these results: Measured potencies and affinities stand elsewhere. The source made the active and inactive calls. Unless noted, how the calls were made is not given here.
# What was measured:
# [1] = antimalarial activity against Dd2 strain (AID 2302;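 active means growth inhibition above 50% at the single 2 µM test dose, taken to imply half-maximal potency below 2 µM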;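 further: 0% = DMSO untreated growth and 100% = chloroquine plus artemisinin killed control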); settings: P. falciparum Dd2 in RBCs, LDH growth readout, 72 h; at 2 µM; hits give high values
# [2] = HepG2 cytotoxicity, primary screen, cytotoxicity control for P. falciparum antimalarial project, cell-based, ATP luminescence (AID 2303;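 active means inhibition above 50%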;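 further: 0% = DMSO wells and 100% = digitonin-killed cells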); settings: HepG2 viability, 24-48 h, at 10 µM, hits give high values
# [3] = molecular target: L-lactate dehydrogenase (Plasmodium falciparum (isolate CDC / Honduras)) (UniProt Q27743); assay: PfLDH activity inhibition – cell lysate, 3D7 strain, counter-screen for P. falciparum growth inhibition project (AID 2304);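 further: 0% = vehicle and 100% = reference inhibitor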; settings: P. falciparum 3D7 crude extract, LDH APAD/NBT absorbance; at 2 µM; hits give high values
# L-lactate dehydrogenase (Plasmodium falciparum (isolate CDC / Honduras)), sequence (Q27743 whole entry, looked up): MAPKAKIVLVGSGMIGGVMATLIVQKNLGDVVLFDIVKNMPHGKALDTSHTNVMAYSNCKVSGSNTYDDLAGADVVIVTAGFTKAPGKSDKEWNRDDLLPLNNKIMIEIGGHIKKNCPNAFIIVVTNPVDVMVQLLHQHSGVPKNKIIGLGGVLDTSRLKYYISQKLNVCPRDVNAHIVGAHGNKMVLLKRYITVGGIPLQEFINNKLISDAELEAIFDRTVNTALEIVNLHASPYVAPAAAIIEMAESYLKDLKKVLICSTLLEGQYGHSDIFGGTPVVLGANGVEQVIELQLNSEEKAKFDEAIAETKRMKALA
# [4] = inhibition of 3D7 malaria parasite growth – strain 3D7 (AID 2306);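 further: 0% = DMSO wells and 100% = chloroquine plus artemisinin control wells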; settings: P. falciparum 3D7 erythrocytic growth, LDH absorbance, 72 h; at 2 µM; hits give high values
# [5] = molecular target: Calcium-dependent protein kinase 1 (Plasmodium falciparum (isolate 3D7)) (UniProt P62344); assay: PfCDPK1 kinase inhibitors, biochemical, TCAMS library (AID 1159585; cut-off not given, nearly all actives have IC50 up to about 0.98 µM;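 further: inhibitors leave more ATP so luminescence rises with inhibition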); settings: recombinant PfCDPK1, Kinase-Glo ATP depletion luminescence
# Calcium-dependent protein kinase 1 (Plasmodium falciparum (isolate 3D7)), sequence (P62344 whole entry, looked up): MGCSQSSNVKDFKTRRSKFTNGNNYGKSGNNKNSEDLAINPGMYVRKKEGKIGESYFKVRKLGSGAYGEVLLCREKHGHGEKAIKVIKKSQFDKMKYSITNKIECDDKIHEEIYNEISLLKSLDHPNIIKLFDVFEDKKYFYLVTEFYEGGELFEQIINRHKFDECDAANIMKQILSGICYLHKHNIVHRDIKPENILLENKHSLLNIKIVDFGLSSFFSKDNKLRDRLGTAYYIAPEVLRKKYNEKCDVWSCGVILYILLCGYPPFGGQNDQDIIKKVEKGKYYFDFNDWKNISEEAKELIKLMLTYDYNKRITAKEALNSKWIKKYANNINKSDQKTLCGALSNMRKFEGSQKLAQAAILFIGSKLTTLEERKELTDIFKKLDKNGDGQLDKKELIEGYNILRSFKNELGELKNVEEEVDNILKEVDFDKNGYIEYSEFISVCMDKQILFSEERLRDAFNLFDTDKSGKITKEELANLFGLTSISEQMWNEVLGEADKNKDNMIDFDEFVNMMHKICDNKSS
# [6] = molecular target: Plasmodium falciparum protein kinase 6 (PK6, PF3D7_1337100) (UniProt Q8IDW1); assay: PfPK6 kinase inhibitors, biochemical, TCAMS library (AID 1159586); settings: recombinant PfPK6, Kinase-Glo ATP depletion luminescence
# Plasmodium falciparum protein kinase 6 (PK6, PF3D7_1337100), sequence (Q8IDW1 1-305): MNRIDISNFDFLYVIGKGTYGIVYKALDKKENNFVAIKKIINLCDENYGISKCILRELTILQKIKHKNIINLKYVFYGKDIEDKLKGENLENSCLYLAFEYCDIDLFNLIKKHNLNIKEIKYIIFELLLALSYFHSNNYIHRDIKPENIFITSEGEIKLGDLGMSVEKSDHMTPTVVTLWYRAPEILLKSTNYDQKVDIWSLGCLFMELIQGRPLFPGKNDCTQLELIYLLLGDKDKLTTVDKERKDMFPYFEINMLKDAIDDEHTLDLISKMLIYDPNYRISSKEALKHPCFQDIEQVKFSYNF
# [7] = molecular target: Protein kinase 7 (PK7), Plasmodium falciparum 3D7 (PF3D7_0213400) (UniProt Q7YTF7); assay: inhibition of Plasmodium PK7 catalytic activity – biochemical, TCAMS antimalarial set, Kinase-Glo luminescence (AID 1159587); settings: recombinant PfPK7, Kinase-Glo ATP depletion luminescence
# Protein kinase 7 (PK7), Plasmodium falciparum 3D7 (PF3D7_0213400), sequence (Q7YTF7 1-343): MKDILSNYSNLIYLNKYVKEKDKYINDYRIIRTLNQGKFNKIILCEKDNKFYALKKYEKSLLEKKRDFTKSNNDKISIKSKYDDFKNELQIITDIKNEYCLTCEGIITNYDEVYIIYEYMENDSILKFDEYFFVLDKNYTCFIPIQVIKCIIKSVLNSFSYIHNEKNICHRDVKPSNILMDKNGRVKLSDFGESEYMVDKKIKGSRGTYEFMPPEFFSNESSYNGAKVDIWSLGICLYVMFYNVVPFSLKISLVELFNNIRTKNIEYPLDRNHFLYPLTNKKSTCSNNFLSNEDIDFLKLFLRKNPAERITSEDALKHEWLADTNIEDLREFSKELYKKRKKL
# [8] = molecular target: Calcium-dependent protein kinase 4 (Plasmodium falciparum (isolate 3D7)) (UniProt Q8IBS5); assay: PfCDPK4 kinase inhibitors, biochemical, TCAMS library (AID 1159588; cut-off not given, nearly all actives have IC50 up to about 0.91 µM); settings: recombinant PfCDPK4, Kinase-Glo ATP depletion luminescence
# Calcium-dependent protein kinase 4 (Plasmodium falciparum (isolate 3D7)), sequence (Q8IBS5 whole entry, looked up): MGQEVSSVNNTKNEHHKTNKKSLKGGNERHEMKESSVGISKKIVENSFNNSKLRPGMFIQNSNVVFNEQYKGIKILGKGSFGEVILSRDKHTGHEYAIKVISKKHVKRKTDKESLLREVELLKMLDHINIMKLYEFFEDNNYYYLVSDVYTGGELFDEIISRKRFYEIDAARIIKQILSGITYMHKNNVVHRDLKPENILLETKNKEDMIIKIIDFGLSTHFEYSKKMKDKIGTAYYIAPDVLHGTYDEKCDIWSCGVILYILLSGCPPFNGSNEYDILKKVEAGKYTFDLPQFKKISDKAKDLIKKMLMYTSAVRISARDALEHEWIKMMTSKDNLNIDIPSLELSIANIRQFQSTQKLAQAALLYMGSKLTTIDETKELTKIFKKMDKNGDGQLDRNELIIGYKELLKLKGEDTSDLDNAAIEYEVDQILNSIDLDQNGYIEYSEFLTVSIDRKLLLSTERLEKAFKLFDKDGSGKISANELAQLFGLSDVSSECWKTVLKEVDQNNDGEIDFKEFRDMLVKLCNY
SMILES,growth inhibition [1],inhibition [2],inhibition [3],growth inhibition [4],outcome [5],outcome [6],outcome [7],outcome [8]
CCOC(=O)NC1=NC(C)(C)N(OCc2cccc3c2ccc2ccccc23)C(NC(=O)OCC)=N1,3%,3%,4%,98% (active),inactive,inactive,inactive,inactive
COc1cc(COc2c(C)nc(N)nc2N)cc(OC)c1OC,-5%,7%,-9%,100% (active),inactive,inactive,inactive,inactive
Cc1nnsc1C(=O)Nc1cccc(-c2csc(-c3nc4ccccc4[nH]3)c2)c1,50% (active),51% (active),8%,94% (active),inactive,inactive,inactive,inactive
NC(=NCc1ccccc1)Nc1cccc(Cc2ccccc2)n1,52% (active),57% (active),0%,85% (active),inactive,inactive,inactive,inactive
Cc1ccc(Cn2nc(Cl)c(N3CCCNCC3)cc2=O)cc1NC(=O)Nc1ccc(-c2ccccc2)cc1,55% (active),90% (active),-1%,101% (active),inactive,inactive,inactive,inactive
Cc1ccc(C(NC(=O)c2ccccc2)c2ccc3cccnc3c2O)cc1 (stereo not drawn),72% (active),53% (active),7%,92% (active),inactive,inactive,inactive,inactive
COc1cc2c(cc1OC)CN(CCc1ccc(NC(=O)c3cc4cc(Cl)ccc4[nH]3)cc1)CC2,6%,3%,2%,90% (active),inactive,inactive,inactive,inactive
CC(Oc1cccc(Cl)c1)C(=O)N1CCc2ccccc21 (stereo not drawn),77% (active),4%,-1%,94% (active),inactive,inactive,inactive,inactive
Clc1cc(Nc2ccnc3ccc(Br)cc23)ccc1Oc1ccc(Cl)c2ccccc12,86% (active),6%,3%,99% (active),inactive,inactive,inactive,inactive
Cn1cc(CN2CCCC(COC(c3ccccc3)c3ccccc3)C2)cn1 (stereo not drawn),99% (active),24%,0%,99% (active),inactive,inactive,inactive,inactive
COC(=O)Cc1ccc(N)c2ccccc12,-1%,2%,-1%,98% (active),inactive,inactive,inactive,inactive
COc1ccc(Nc2nccc(-c3ccc(NC(=O)c4cc5cc(F)ccc5[nH]4)cc3)n2)cc1,26%,21%,-2%,91% (active),inactive,inactive,inactive,inactive
C=C(C)CSc1nc2c(c(=O)n1Cc1ccco1)C1(CCCCC1)Cc1ccccc1-2,68% (active),2%,-9%,97% (active),inactive,inactive,inactive,inactive
CC(=O)N(Cc1ccc(CC(C)NCCc2cccc(Cl)c2)cc1)Cc1ccc(CC(C)NCCc2cccc(Cl)c2)cc1 (stereo not drawn),94% (active),98% (active),-4%,101% (active),inactive,inactive,inactive,inactive
CC(C)(C)CC(C)(C)c1ccc(O)c(C(=O)Nc2ccc([N+](=O)[O-])cc2)c1,99% (active),80% (active),5%,97% (active),inactive,inactive,inactive,inactive
O=C(O)c1ccc(NC(=O)C2CC(=O)N(Cc3ccc(Cl)cc3)C(=Nc3ccc(Cl)cc3)S2)cc1 (stereo not drawn),95% (active),-1%,-6%,99% (active),inactive,inactive,inactive,inactive
c1ccc(CNCc2cccc(-c3ccc(-c4nc5ccccc5[nH]4)cc3)c2)cc1,39%,10%,-5%,97% (active),inactive,inactive,inactive,inactive
Cc1cccc2[nH]c(-c3cccc(-c4cccc(CNCCN5CCNCC5)c4)c3)nc12,0%,11%,1%,90% (active),inactive,inactive,inactive,inactive
NS(=O)(=O)NCCCN1CCN(c2ccccc2)CC1,73% (active),2%,-2%,90% (active),inactive,inactive,inactive,inactive
COc1ccc(C=CC(=O)Nc2ccc(N3CCCC3)cc2)cc1,9%,-1%,-1%,81% (active),inactive,inactive,inactive,inactive
COc1ccc(CNC(=O)NC2CCN(c3ccnc(Nc4cc(OC)c(OC)c(OC)c4)n3)C2)cc1 (stereo not drawn),90% (active),-2%,3%,91% (active),inactive,inactive,inactive,inactive

SMILES,growth inhibition [1],inhibition [2],inhibition [3],growth inhibition [4],outcome [5],outcome [6],outcome [7],outcome [8]
Cc1cccc(OC(C)C(=O)Nc2cc(C(F)(F)F)ccc2N2CCOCC2)c1 (stereo not drawn),98% (active),2%,-3%,100% (active),inactive,inactive,inactive,inactive
COc1ccc(CN(C)CCCc2ccc(NC(=O)Cc3ccc4nc(-c5ccccc5)ccc4c3)cc2)cc1OC,-2%,10%,-3%,98% (active),inactive,inactive,inactive,inactive
COc1cc(CNCCC(C)C)ccc1OCc1cccc(COc2ccc(CNCCC(C)C)cc2OC)c1,20%,97% (active),6%,99% (active),inactive,inactive,inactive,inactive
COc1cc(OCCCN(C)Cc2ccc(OC)c(OC)c2)ccc1NC(=O)c1cccc2c(=O)c3cccc(F)c3[nH]c12,62% (active),10%,-5%,94% (active),inactive,inactive,inactive,inactive
Cc1cc(N2CCOCC2)nc2ccc(NC(=O)c3cccc([N+](=O)[O-])c3)cc12,37%,0%,0%,97% (active),inactive,inactive,inactive,inactive
CC(C)CCNC(=O)[C@@H]1[C@H]2C(=O)N(C3CCCCC3)C(=O)[C@H]2[C@H]2C=C[C@@H]3C(c4ccc(C(C)(C)C)cc4)=NO[C@@H]3N21,48%,-4%,-2%,96% (active),inactive,inactive,inactive,inactive
CNCCNCc1ccc(-c2ccc(-c3nc4ccccc4[nH]3)s2)cc1,15%,11%,5%,99% (active),inactive,inactive,inactive,inactive
COc1ccc2ncc(F)c(CCN3[C@@H]4CC[C@H]3CC(NCc3ccc5c(c3)OCCO5)C4)c2n1 (stereo partly drawn),35%,27%,-5%,102% (active),inactive,inactive,inactive,inactive
Cc1nc(N)nc(N)c1CCCOc1cccc(Cl)c1,-1%,16%,-4%,96% (active),inactive,inactive,inactive,inactive
O=C(Nc1ccc(OC2CCN(Cc3ccccc3)C2)c(Cl)c1)c1cccs1 (stereo not drawn),96% (active),13%,-2%,97% (active),inactive,inactive,inactive,inactive
O=C(Nc1cc(Cl)cc(Cl)c1)Nc1ccccc1C(=O)NC1CCCCC1,100% (active),12%,4%,101% (active),inactive,inactive,inactive,inactive
COc1ccc2nccc([C@@H](O)CN3CCC(NC(=O)/C=C/c4cc(F)cc(NC(C)=O)c4)CC3)c2c1,49%,7%,5%,97% (active),inactive,inactive,inactive,inactive
N#Cc1ccc(N2CCN(Cc3ccc(-c4cccc(-c5nc6ccccc6[nH]5)c4)cc3)CC2)nc1,29%,33%,-1%,95% (active),inactive,inactive,inactive,inactive
COc1ccc(C)cc1NC(=O)CSc1nc2cccnc2n1C1CCCCC1,78% (active),14%,-8%,89% (active),inactive,inactive,inactive,inactive
COc1cccc(C2CCN(CCN3CCC(NC(=O)c4ccc(-c5ccc(C(F)(F)F)cc5)cc4)CC3)CC2)c1,99% (active),46%,-7%,99% (active),inactive,inactive,inactive,inactive
O=C(/C=C/c1ccc(F)cc1)NC1CCC(CCN2CCc3ccc(-n4cccn4)cc3CC2)CC1 (stereo not drawn),16%,23%,3%,89% (active),inactive,inactive,inactive,inactive
N#Cc1ccc2[nH]cc(-c3cn4cc(SC5CCCC5)ccc4n3)c2c1,21%,1%,3%,92% (active),inactive,inactive,inactive,inactive
CN(C)CCN(C)Cc1ccc(-c2cccc(-c3nc4ccccc4[nH]3)c2)cc1,78% (active),46%,-1%,101% (active),inactive,inactive,inactive,inactive
CN(C)CCNCc1ccc(-c2ccc(-c3nc4ccccc4[nH]3)s2)cc1,100% (active),-2%,1%,101% (active),inactive,inactive,inactive,inactive
CCOCc1cnc(C)nc1CNC(=O)c1c(C)[nH]c2ccc(C)cc12,65% (active),8%,3%,84% (active),inactive,inactive,inactive,inactive
